This excerpt belongs to a sample that is enriched for hits.
CHX counter = Cycloheximide Counterscreen for Small Molecule Inhibitors of Shiga Toxin; cell reporter, cycloheximide protein synthesis inhibition counterscreen; max response, %; hit rate 12% among 300,000; AID 2314, 2010; in the data active means max response mostly above about 13%, no sharp cut-off; inactive means mostly below about 14%; further: read at 38.3 µM for the half of the compounds with a filed dose; 0% is about no effect
AMA1-RON2 inh = qHTS for Inhibitors of AMA1-RON; Towards Development of Antimalarial Drug Lead: Primary Screen; Plasmodium falciparum AMA1 (3D7) - RON2 peptide interaction; AlphaScreen AMA1-biotinylated RON2 peptide binding; Potency, µM (doses to about 58.2 µM), without a hit: at the top dose activity change, negative = inhibition, most hits filed as inhibitors; hit rate 0.2% among 360,000; AID 720542, 2013; active means well fitted inhibition curve with a large enough effect; inconclusive means small, poorly fitted or top-dose-only effect; inactive means no such curve, though single readings can be large or run the other way;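 further: potency means the concentration at half of the fitted maximal effect; 0% = vehicle wells and -100% = peptide control; nearly all actives have a fitted effect of over 45% in size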
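AMA1 (3D7) with his tag at 25 nM final met compounds first, then biotinylated RON2 peptide at 25 nM; detection used donor plus acceptor beads, 10 µg/mL apiece, read by AlphaScreen after 30 min at room temperature.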
MARV entry inh = qHTS for inhibitors of binding or entry into cells for Marburg Virus. AID 540276, 2011. Marburg virus pseudotyped entry inhibition, cell reporter. hit rate 1.8% among 300,000. Potency, µM (titrated, usually from 37.8 µM), for inactives: top-dose activity change, negative = inhibition, usual class: inhibitors; calls by dose curve; tested in HEK293 cells; further: potency means the concentration at half of the fitted maximal effect; on the % scale 0 is the no-effect control and ±100 the full control effect
Lassa entry inh = qHTS for Inhibitors of binding or entry into cells for Lassa Virus | Lassa virus pseudotype entry inhibition, cell reporter | Potency, µM (titrated, usually from 37.9 µM), without a hit: at the highest dose activity change, negative = inhibition, most hits filed as inhibitors | hit rate 1.2% among 300,000 | AID 540256, 2011; calls by dose curve; tested in HEK293 cells; further: potency means the concentration at half of the fitted maximal effect; on the % scale 0 is the no-effect control and ±100 the full control effect; nearly all actives have a fitted effect of over 50% in size
Shiga toxin inh = A qHTS for Small Molecule Inhibitors of Shiga Toxin; Vero cells, Shiga toxin protein synthesis inhibition reporter; inhibition, % at 38.7 µM; hit rate 9.2% among 290,000; AID 2315, 2010; in the data active means inhibition mostly above about 28%, no sharp cut-off; inactive means mostly below about 43%; further: 0% is about no effect
Starred values were filed as active, the others as inactive; [ ] = remark or other dose.

Results for O=C(Nc1ccc(N2CCOCC2)cc1)c1cc2ccccc2o1 ?
CHX counter: 53.5*; AMA1-RON2 inh: 5.2%; MARV entry inh: inconclusive; Lassa entry inh: -0.8%; Shiga toxin inh: 75.7*

How did CCc1ccc(C(=O)NC(CCSC)C(=O)OC)cc1 (stereo not given) do in these assays?
CHX counter: 17.1*; AMA1-RON2 inh: 7.9%; MARV entry inh: -1.2%; Lassa entry inh: 21.5%; Shiga toxin inh: 15.2

Results for CC(=O)Nc1ccc(/C=N/N2CCCCC2)cc1 ?
CHX counter: 44.4*; AMA1-RON2 inh: -19.6%; MARV entry inh: 13.0%[46.1 µM]; Lassa entry inh: 0.7%; Shiga toxin inh: 116.3*

What do the screens show for `COc1ccc(C2=NO[C@@H]3C(=O)N(c4ccc5c(c4)OCCO5)C(=O)[C@H]23)cc1OC`?
CHX counter: 37.6*; AMA1-RON2 inh: -8.7%; MARV entry inh: -0.9%; Lassa entry inh: 18.1%; Shiga toxin inh: 47.9*

How did CCOC(=O)N1CCN(C(=O)c2noc3c2COc2ccccc2-3)CC1 do in these assays?
CHX counter: 19.6*; AMA1-RON2 inh: -16.2%; Shiga toxin inh: 20.1

Results for CCCCCc1nc2c(=O)n(C)c3ccccc3c2o1 ?
CHX counter: 64.4*; AMA1-RON2 inh: -22.4%; MARV entry inh: 2.0%; Lassa entry inh: 15.6%; Shiga toxin inh: 123.4*

Results for Cc1ccc(NC(=O)c2cc3ccccc3cc2O)cc1 ?
CHX counter: 40.4*; AMA1-RON2 inh: 1.6%; Shiga toxin inh: 78.8*

What do the screens show for `Cc1ccc(S(=O)(=O)/N=C2/C=C(C3C(=O)CC(C)(C)CC3=O)C(=O)c3ccccc32)cc1`?
CHX counter: 40.9*; AMA1-RON2 inh: -13.9%; MARV entry inh: inconclusive; Lassa entry inh: -9.2%; Shiga toxin inh: 140.4*

What do the screens show for `CC(C)(C)C(=O)Nc1nnc(COc2ccc(Cl)cc2)s1`?
CHX counter: 25.1*; AMA1-RON2 inh: 10.6%; MARV entry inh: 8.8%; Lassa entry inh: 2.9%; Shiga toxin inh: 38.5*

How did COC(=O)c1sc(NC(=O)/C=C/c2ccc(C)cc2)nc1C do in these assays?
CHX counter: 9.2; AMA1-RON2 inh: 12.8%; MARV entry inh: inconclusive; Lassa entry inh: 6.3%; Shiga toxin inh: 14.0

How did CCC(C)(C)NC(=O)CN(C(=O)CNS(=O)(=O)c1ccccc1)c1ccc2c(c1)OCCO2 do in these assays?
CHX counter: 0.7; AMA1-RON2 inh: -4.5%; MARV entry inh: -3.7%[46.1 µM]; Shiga toxin inh: -8.9

What do the screens show for `CC(=O)Oc1ccc(C23CC4CC(CC(C4)C2)C3)cc1C(=O)O`?
CHX counter: -2.6; Shiga toxin inh: 36.6*

What do the screens show for `CCc1nc(OCCN(CC)CC)c2oc3ccccc3c2n1`?
CHX counter: 26.6*; AMA1-RON2 inh: -13.7%; MARV entry inh: -12.1%; Lassa entry inh: 2.0%; Shiga toxin inh: 27.2

Results for CCCCc1nc2cc(C(=O)N3CCC(OCCOC)CC3)ccc2o1 ?
CHX counter: 27.7*; AMA1-RON2 inh: 2.8%; MARV entry inh: inconclusive; Lassa entry inh: 9.5%[46.1 µM]; Shiga toxin inh: 72.6*

What do the screens show for `O=C(COc1ccc(S(=O)(=O)NCc2ccccc2)cc1)NCc1cccnc1`?
CHX counter: -4.4; AMA1-RON2 inh: -5.7%; MARV entry inh: 11.6%[46.1 µM]; Shiga toxin inh: -12.5

How did CCC(C)(C(=O)NC1CCCCC1)N(C(=O)CC1NC(=O)NC1=O)c1c(C)n(C)n(-c2ccccc2)c1=O (stereo not given) do in these assays?
CHX counter: -2.9; AMA1-RON2 inh: 0.4%; MARV entry inh: 13.7%; Lassa entry inh: 23.8%; Shiga toxin inh: 22.4

What do the screens show for `O=C(Nc1ccc(F)cc1)C1CCCN(c2cnccn2)C1` (stereo not given)?
CHX counter: -2.7; AMA1-RON2 inh: 1.6%; Shiga toxin inh: 10.5

How did O=C(Nc1ccc(CN2CCOCC2)cc1)c1cc2ccccc2o1 do in these assays?
CHX counter: 34.3*; AMA1-RON2 inh: -11.4%; MARV entry inh: inconclusive; Lassa entry inh: -8.6%; Shiga toxin inh: 64.2*

Results for CCOc1ccc(CCNS(=O)(=O)c2c(C)nc3sc(C)cn3c2=O)cc1OCC ?
Lassa entry inh: 16.2%[46.1 µM]

Results for c1ccc(OCCCc2nc(-c3ccccn3)no2)cc1 ?
CHX counter: 33.9*; AMA1-RON2 inh: 6.0%; MARV entry inh: -8.5%; Lassa entry inh: 3.3%; Shiga toxin inh: 42.3*

How did CC(=O)N(C(C)=O)c1ccc2c(c1)OCCO2 do in these assays?
AMA1-RON2 inh: -3.9%

What do the screens show for `COc1ccc(OC)c(-c2nn(-c3ccccc3)cc2C(=O)NCC(c2ccco2)N2CCCC2)c1` (stereo not given)?
AMA1-RON2 inh: -6.1%

Results for CC(=O)N1CCc2c(sc(NC(=O)C3COc4ccccc4O3)c2C(N)=O)C1 (stereo not given) ?
CHX counter: 31.4*; AMA1-RON2 inh: 13.4%; MARV entry inh: 0.5%[46.1 µM]; Lassa entry inh: -4.5%[46.1 µM]; Shiga toxin inh: 22.6

How did COC(=O)C1=CN(c2cccc(C)c2)C=C(C(=O)OC)C1c1cc(OC)c(O)c([N+](=O)[O-])c1 do in these assays?
CHX counter: 5.5; AMA1-RON2 inh: inconclusive; MARV entry inh: inconclusive; Lassa entry inh: 4.11µM*; Shiga toxin inh: -14.3

How did CN(C)c1ccc(/C=C(\C#N)c2nc(-c3ccc(Cl)c(Cl)c3)cs2)cc1 do in these assays?
Lassa entry inh: 0.6%[46.1 µM]

Results for O=C(/C=C/c1ccccc1)N1CCN(Cc2cc(=O)n3nc(-c4ccccc4)sc3n2)CC1 ?
Lassa entry inh: 11.7%[46.1 µM]

How did Fc1ccc2c(Cl)c(-c3nnc(-c4cccs4)o3)sc2c1 do in these assays?
CHX counter: 35.4*; AMA1-RON2 inh: 0.0%; MARV entry inh: 16.1%; Lassa entry inh: -6.9%; Shiga toxin inh: 77.9*

Results for Cc1ccc(SCc2nc(-c3ccccn3)no2)cc1 ?
CHX counter: 25.0*; AMA1-RON2 inh: 10.8%; MARV entry inh: 7.3%; Lassa entry inh: -3.8%; Shiga toxin inh: 69.2*

How did CCOC(=O)C1=CCN(S(=O)(=O)c2ccc(Br)cc2)C1c1ccc(C)cc1 (stereo not given) do in these assays?
AMA1-RON2 inh: 5.5%

How did Cc1cccc(N=C2NC(=O)/C(=C/C=C/c3ccco3)S2)c1 do in these assays?
CHX counter: -2.3; AMA1-RON2 inh: -5.0%; MARV entry inh: inconclusive; Lassa entry inh: 17.8µM*; Shiga toxin inh: -13.3

How did COC(=O)c1ccc(COc2ccc3ccc(=O)oc3c2)o1 do in these assays?
CHX counter: 1.6; AMA1-RON2 inh: 10.4%; MARV entry inh: 4.5%[46.1 µM]; Lassa entry inh: 21.4%[46.1 µM]; Shiga toxin inh: 22.4

How did COc1cccc(/C=C(\CC(=O)O)c2nc3ccccc3s2)c1 do in these assays?
CHX counter: 9.8; AMA1-RON2 inh: 3.5%; MARV entry inh: 3.9%[46.1 µM]; Lassa entry inh: 15.2%[46.1 µM]; Shiga toxin inh: 28.8

How did CCOC(=O)c1cc(NC(=O)Nc2ccccn2)c(C)nc1C do in these assays?
CHX counter: 27.1*; AMA1-RON2 inh: 35.2%; Shiga toxin inh: 36.7

Results for Oc1ccc(-c2n[nH]c(=S)n2-c2ccc3c(c2)OCCO3)c(O)c1 ?
CHX counter: 17.1*; AMA1-RON2 inh: 54.3%; MARV entry inh: inconclusive; Lassa entry inh: inconclusive; Shiga toxin inh: 35.1*
